# Assay results published in PubChem BioAssay AID588405 (Sanford-Burnham Center for Chemical Genomics, 2011).
# About 6,200 (1.7%) of roughly 360,000 compounds were called active. For the sample, actives were picked, then their nearest neighbours and some compounds at random. Values without a mark were called inactive.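 How the source made its calls: active means inhibition of at least 50% at 20 µM; inactive means the rest.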
# Test: Peg3 promoter-driven luciferase inhibitors, primary screen, cell-based, HeLa, luciferase luminescence (AID 588405)
# Conditions: HeLa PEG-Prom luciferase reporter, overnight, at 20 µM, stronger effect = higher value
row,SMILES,inhibition
1,OC(c1ccc(Cl)cc1)c1ncc(-c2ccc(Cl)cc2)[nH]1 (stereo not given),-29.5%
2,CCc1nc2c(OCc3ccc(C(F)(F)F)cc3)cccn2c1N(C)C(=O)CC(C)C,15.7%
3,COc1cccc(/C=C2\SC(=S)N(CCCC(=O)N3CCOCC3)C2=O)c1,-13.7%
4,NC1=CC(=O)C(=O)c2cccnc21,69.9% (active)
5,COc1cccc(-c2ccc3c(c2)N(Cc2ccccc2OC)C(=O)C(C)S3)c1 (stereo not given),-0.98%
6,CSc1n[nH]c(=S)n1N,12.2%
7,C[C@H]([C@@H](O)[C@@H](O)[C@@H](C)C(C)(C)C)[C@H]1CC[C@H]2C3CC[C@H]4C[C@H](OS(=O)(=O)O)[C@@H](OS(=O)(=O)O)C[C@]4(C)[C@H]3CC[C@]12C (stereo not given in full),6.06%
8,COc1ccc(C2=NO[C@@H]3C(=O)N(Cc4ccccc4)C(=O)[C@H]23)cc1OC,21.8%
9,Cc1ccsc1C(=O)OCC(=O)Nc1cccc(F)c1,-227%
10,COc1ccccc1/C=C/C=N/NC(=O)CN1CCN(Cc2ccccc2)CC1,3.31%
11,O=C(COC(=O)c1ccncc1)c1ccccc1,3.29%
12,CCN1CCCC1CNC(=O)c1cc2cc(OC)c(OC)cc2[nH]1 (stereo not given),18%
13,N/C(=N/O)c1cccn1Cc1ccccc1[N+](=O)[O-],3.69%
14,O=c1[nH]nc(SCCS(=O)(=O)c2ccc(F)cc2)n1-c1ccccc1C(F)(F)F,-139%
15,CC1(C(=O)NS(=O)(=O)c2ccccc2)CCN1C(=O)C/C=C/c1ccccc1 (stereo not given),-9.64%
16,CC(C)c1cccc(-c2csc(C(O)c3ccccc3)n2)c1 (stereo not given),-103%
17,O=C(Nc1cccc(S(=O)(=O)N2CCOCC2)c1)C12CC3CC(CC(C3)C1)C2,13.8%
18,O=C(c1ccc(F)cc1)c1c[nH]c(C(=O)NCc2cccnc2)c1,18%
19,NC(N)=N/N=C/c1ccc(OCc2ccc(Cl)cc2Cl)cc1,99.3% (active)
20,COc1ccc(-c2cc(C(=O)N(C)Cc3ccc(OC)c(OC)c3OC)c3ccccc3n2)cc1OC,50.1% (active)
21,COc1ccc(Cl)cc1C=CC=NNC(=O)c1ccncc1,97% (active)
22,O=C(Nc1nnc([C@H]2C[C@H](O)[C@@H](CO)O2)s1)c1cccc(Cl)c1,-8.3%
23,COc1ccc(NC(=O)c2cn(-c3ccccc3)nc2SC)cc1,-78.1%
24,COc1ccc(Cl)cc1-c1cc(C(=O)Nc2cc(OC)c(OC)c(OC)c2)[nH]n1,33.8%
25,Cc1ccc(-c2cn3cc(C)ccc3n2)cc1,88.8% (active)
